# Reference: the supplement of paper PMC3334620
# Over roughly 33,000 sequences, “E-score (-0.5 to 0.5)” has its median near -0.016; the highest 2% begin near 0.32. The sample holds the highest values, similar sequences and a random draw of the others, so the mix is not that of the screen.
# Target: T1, Stp1 (UniProt B3LFK1)
# T1 sequence: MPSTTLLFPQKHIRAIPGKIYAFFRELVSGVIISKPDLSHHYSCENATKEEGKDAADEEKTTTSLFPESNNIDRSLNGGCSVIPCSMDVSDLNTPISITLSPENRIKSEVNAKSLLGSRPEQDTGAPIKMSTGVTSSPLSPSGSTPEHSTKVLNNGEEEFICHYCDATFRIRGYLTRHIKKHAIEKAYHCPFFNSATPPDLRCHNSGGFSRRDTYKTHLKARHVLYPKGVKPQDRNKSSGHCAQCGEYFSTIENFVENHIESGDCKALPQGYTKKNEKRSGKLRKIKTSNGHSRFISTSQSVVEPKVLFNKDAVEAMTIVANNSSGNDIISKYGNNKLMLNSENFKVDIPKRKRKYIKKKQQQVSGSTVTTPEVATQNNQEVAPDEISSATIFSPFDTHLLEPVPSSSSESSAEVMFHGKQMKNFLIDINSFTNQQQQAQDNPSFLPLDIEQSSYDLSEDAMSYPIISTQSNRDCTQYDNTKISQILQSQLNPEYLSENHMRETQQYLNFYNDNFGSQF
# Assay: PBM E-score (8-mer binding enrichment) (E-score (-0.5 to 0.5)); higher = stronger / more preferred TF binding
# Conditions: protein concentration: 200 nM; construct: GST-full length
# Experimental: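 Universal 'all 10-mer' protein binding microarrays (Agilent AMADID 015681) probed with GST-tagged S. cerevisiae TFs (full-length or DBD) made by in vitro transcription/translation (PURExpress), about 100-200 nM. Bound TF was detected with fluorescent anti-GST. Each ungapped 8-mer (which stands for itself and its reverse complement) is scored by the PBM enrichment score (E-score), a modified Wilcoxon-Mann-Whitney statistic from -0.5 to +0.5, computed with the Universal PBM Analysis Suite. Scale: above 0.35 generally sequence-specific binding.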
row,Sequence,PBM E-score
1,TCTACCAA,-0.0725
2,GACACGGC,0.479
3,GCCGTAGA,0.427
4,CCGCGGCC,0.325
5,GATTTGCC,0.219
6,CCGTGACG,0.109
7,AATAGAGG,-0.00072
8,CTGGGTGA,-0.229
9,ATGGTAAA,0.0118
10,CGGCGCAA,0.422
11,AGCAGCGC,0.0916
12,ATTGTGCC,0.322
13,CTACGGCC,0.126
14,CTGGAAAG,-0.15
15,CCGTACGA,0.298
16,GAAACGCC,0.289
17,CCTGGCCG,-0.105
18,ATGCGGTA,0.0546
19,ACCGTACC,-0.0289
20,GCGGCAGC,0.334
21,AAACGCCA,0.345
22,ATTACGGC,0.341
23,AATCCTTC,-0.128
24,GAGACGGC,0.411
25,AAAGTCGA,-0.15

row,Sequence,PBM E-score
1,CTAGCCGA,-0.0941
2,AGAGGCGG,0.061
3,AAGACGCT,-0.13
4,ATCTAAAG,-0.0363
5,CCGAGGAG,-0.0986
6,GAGTGCGA,-0.046
7,GAGCCGAA,0.232
8,AAGCCCCT,-0.287
9,CGCGCTGA,-0.0138
10,GGTGAGGA,0.0236
11,CAATACGG,0.32
12,GCAGACCC,-0.107
13,CCTCTACC,-0.24
14,GCTTTGGA,0.103
15,AGTGGCAC,0.209
16,CCGCGCTC,0.235
17,ACGGCGAT,0.479
18,CTGATGCC,0.187
19,GGAGCCAC,-0.246
20,AGAACGCA,-0.00423
21,CCACGCGG,0.18
22,CGACTACC,-0.22
23,ACGACCGT,-0.11
24,AAATTCCG,0.126
25,GCCGTTTA,0.443

row,Sequence,PBM E-score
1,CGCGCGCC,0.403
2,CATGCCGC,0.427
3,AACTGTCA,-0.0285
4,ACCCAACT,-0.178
5,GGGCTAGA,-0.142
6,GCTGTTGA,0.169
7,GAGACGAC,-0.104
8,CGGCGATC,0.373
9,ACGTTAAT,0.112
10,CGCTGGAG,-0.107
11,AAGTCTGT,-0.193
12,TGGTTACA,-0.0623
13,CACTAAAA,0.123
14,CCATTGCC,0.0367
15,CTGGAGGC,-0.0215
16,CACGGCCG,0.338
17,GAGGCGAC,0.155
18,CCGCGCGC,0.381
19,CATCACTC,-0.0239
20,ACCGAGGC,-0.121
21,AAACCTCA,-0.0665
22,ATGTGCCG,0.377
23,ACATGTAT,0.0569
24,CGCCATGC,0.226
25,CCCAAATA,-0.153

row,Sequence,PBM E-score
1,ACTCGATC,-0.0856
2,GAGACGGA,0.065
3,GCATGAGA,0.151
4,CGCGGGCA,0.175
5,AGAGCCGA,0.225
6,CAGGGCAG,-0.114
7,AGCGTTTA,-0.127
8,AAGGCATT,0.322
9,AGGCAGAG,-0.00743
10,CCGTGCCG,0.47
11,AAGCCGCC,0.177
12,GGACTGCA,-0.229
13,CCCACACC,-0.0557
14,AAGGCACG,0.397
15,ACGGCAGT,0.403
16,GAGGCGCA,0.338
17,AGCGCCTG,-0.0292
18,ACAGAGAA,-0.0516
19,ATATGCCA,0.153
20,CTATGCTA,-0.0393
21,AAAATGCC,0.352
22,AGCCGCAG,0.258
23,GAAGTGTC,-0.0596
24,CAGTGCCG,0.453
25,GGTGGTGA,-0.125

row,Sequence,PBM E-score
1,ATGGCGCG,0.196
2,AAGCGGCA,0.455
3,CGTGCCTC,0.398
4,GCGCCTCA,0.401
5,ACGGCTCC,0.449
6,CTGTCGCA,0.00593
7,GCTTGGAA,-0.00205
8,AAGTGCCA,0.163
9,AAAACCTA,0.0597
10,CGGCGTTC,0.391
11,ACTGTGAA,0.0195
12,CCGCGCGA,0.314
13,ACGGGGAT,-0.0326
14,ATCGCCTC,0.356
15,AACTGCCT,0.0172
16,GAGGGGGC,-0.277
17,CCAACAAG,0.00906
18,CAGGCCAG,-0.0909
19,CCTGCGGC,0.331
20,CACGGCTG,0.363
21,CCCGTGGA,-0.0712
22,AGGACTGC,-0.256
23,CTATCTTA,0.0702
24,GCCGCAAC,0.366
25,AGCGCCGA,0.321

row,Sequence,PBM E-score
1,ACGAGCCT,-0.0868
2,ATGCCCTA,0.168
3,ACACACTG,-0.0947
4,ACGCACGA,0.237
5,CGGAGGAA,-0.229
6,ACGTACGC,-0.023
7,GCAGCATA,0.0149
8,AACCATTA,0.123
9,ACGGTGCG,0.173
10,CCGAACGC,0.226
11,AGGCGACA,0.197
12,AACTACGG,-0.0064
13,GCCGTAAC,0.33
14,GCTGATCC,-0.116
15,CGTCTTAC,-0.0611
16,GGAAAGGA,-0.0901
17,CATATGGG,-0.035
18,AGTATATA,0.363
19,GCGACTGA,-0.227
20,AGCTAACC,-0.159
21,ATCTTGAG,-0.0881
22,TACGGCTA,0.349
23,CGATAAAC,0.0166
24,AGGCGCAG,0.188
25,ACGTACGG,0.292

row,Sequence,PBM E-score
1,AGGCGCTC,0.137
2,ATGCCTCG,0.412
3,GGCGCGGA,0.337
4,CACCTATG,-0.108
5,GCAGTGCA,-0.0796
6,CGGGCACC,0.237
7,CATACTTA,-0.00908
8,GGCGCAAA,0.406
9,ACTCGGCA,0.324
10,GTAGAGTA,0.0935
11,CTGGGGAC,-0.392
12,GTGCGGAA,0.132
13,CCCGTTCA,-0.132
14,GCGATCAA,-0.0307
15,AGGCGGCC,0.147
16,CCCGGCAA,0.0207
17,AGCATTAC,-0.0767
18,AACTCTAC,-0.212
19,CTAAACGA,0.0761
20,GCAGTGCC,0.253
21,GATCCATA,0.134
22,AGAGTACA,0.04
23,AGTAGCTA,-0.16
24,AACGCGGC,0.443
25,AGCGCCTA,0.182

row,Sequence,PBM E-score
1,CGCCGAAG,0.13
2,AGGCGCAT,0.241
3,GAGGCGCC,0.414
4,ATGCCTCA,0.279
5,CGGCGACG,0.349
6,GGCGTTTA,0.337
7,ACCTGTAA,0.00569
8,CCGTTTAA,0.349
9,ACCGTGCC,0.313
10,ATTCCTAC,0.0636
11,AGACTTTC,-0.256
12,AAACGCCT,0.141
13,ATGGCGAC,0.0528
14,GGGCCGCA,0.285
15,CAGCACTA,-0.0254
16,ATCGCGCA,-0.0273
17,ATCGGCTC,0.136
18,CTAGTGCC,0.301
19,CAGCTTGA,-0.0612
20,CCGAGGCA,0.179
21,TAGGGGAA,-0.171
22,CGGACCGA,0.0676
23,CAGTCTCC,-0.209
24,TCGGCACA,0.135
25,AACACGGG,0.116

row,Sequence,PBM E-score
1,ATTTCAAA,0.134
2,CATCTCAG,-0.0765
3,TACTGCGA,-0.159
4,CCCGTGTA,0.0889
5,AGCCTTGA,-0.0777
6,GCGTGAGC,0.193
7,CCACGCCC,-0.188
8,CTAGGTTA,0.00212
9,ACTGGCAG,0.0412
10,CTGCACGA,-0.152
11,AAGAGGCG,0.298
12,AGACGGGG,-0.154
13,GGAGTCAC,-0.236
14,TACCCTAA,-0.0225
15,ACAACGGC,0.308
16,AGCGCCTC,0.389
17,CCAGAACC,-0.154
18,CAGCGTTC,0.0494
19,GGGCATTA,0.139
